The results in this text go back to the supplement of paper PMC11732987, “Enantioselective OTUD7B fragment discovery through chemoproteomics screening and high-throughput optimisation” (Communications Chemistry, 2025).

Each structure is given as a SMILES string. Values without a mark were called inactive.

Common to all, as to assay: log2 ratio of Biotin-Ahx-Ub-VS probe labelling (fragment/DMSO); higher = less target engagement (more negative = stronger competition), active = hit call of the paper (q ≤ 0.05, log2 ratio ≤ -1)
Common to all, as to conditions: compound concentration: 200 uM; treatment time: 3 h

One experiment has as its target T1, USP42 (UniProt Q9H9J4).
T1 sequence (whole entry): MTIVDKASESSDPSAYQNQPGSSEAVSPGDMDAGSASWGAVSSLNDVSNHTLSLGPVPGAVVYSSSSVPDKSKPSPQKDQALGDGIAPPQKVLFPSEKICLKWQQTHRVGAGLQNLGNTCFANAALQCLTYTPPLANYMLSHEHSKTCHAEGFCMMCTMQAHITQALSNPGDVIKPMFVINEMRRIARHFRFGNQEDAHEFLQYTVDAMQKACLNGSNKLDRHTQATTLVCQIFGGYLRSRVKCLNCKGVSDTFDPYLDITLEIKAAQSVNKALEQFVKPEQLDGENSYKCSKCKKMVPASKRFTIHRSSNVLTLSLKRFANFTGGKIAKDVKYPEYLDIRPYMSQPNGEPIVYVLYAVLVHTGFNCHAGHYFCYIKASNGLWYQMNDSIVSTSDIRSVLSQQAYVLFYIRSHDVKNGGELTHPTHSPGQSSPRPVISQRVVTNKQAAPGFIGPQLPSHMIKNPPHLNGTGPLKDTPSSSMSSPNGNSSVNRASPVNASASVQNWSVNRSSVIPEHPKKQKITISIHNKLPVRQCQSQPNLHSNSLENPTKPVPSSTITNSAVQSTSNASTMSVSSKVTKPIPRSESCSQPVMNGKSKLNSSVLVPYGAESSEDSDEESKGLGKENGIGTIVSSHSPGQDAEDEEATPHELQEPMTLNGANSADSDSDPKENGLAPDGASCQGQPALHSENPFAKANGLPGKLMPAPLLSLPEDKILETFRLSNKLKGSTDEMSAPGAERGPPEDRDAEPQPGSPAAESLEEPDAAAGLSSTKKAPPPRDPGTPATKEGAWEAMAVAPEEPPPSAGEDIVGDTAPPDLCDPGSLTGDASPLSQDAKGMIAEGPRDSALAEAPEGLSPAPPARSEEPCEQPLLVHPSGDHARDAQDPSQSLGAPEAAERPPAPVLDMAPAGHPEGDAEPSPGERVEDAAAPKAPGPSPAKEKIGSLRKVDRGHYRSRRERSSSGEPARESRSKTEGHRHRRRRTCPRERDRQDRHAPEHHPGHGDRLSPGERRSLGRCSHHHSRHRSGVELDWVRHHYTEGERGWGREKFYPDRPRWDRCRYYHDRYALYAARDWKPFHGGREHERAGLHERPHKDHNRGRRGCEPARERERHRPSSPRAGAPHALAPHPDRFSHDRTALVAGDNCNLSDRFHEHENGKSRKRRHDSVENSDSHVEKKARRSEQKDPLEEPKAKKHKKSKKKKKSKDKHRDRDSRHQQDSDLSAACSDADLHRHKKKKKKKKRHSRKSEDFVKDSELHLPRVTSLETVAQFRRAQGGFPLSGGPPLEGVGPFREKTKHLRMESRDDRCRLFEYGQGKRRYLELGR
In outline:
(§1)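 Each value is an average log2 ratio of fragment to vehicle, tested by unpaired t-test. The underlying Spectronaut label-free quantities were global-median-normalised, and only proteins with ≥2 unique peptides were included. Triplicate HEK293T lysate samples (495 µg) were exposed to fragment at 200 µM or vehicle for 3 h, then to Biotin-Ahx-Ub-VS at 0.5 µM final for 1 h, before NeutrAvidin enrichment of labelled DUBs, LysC and trypsin digestion, and diaPASEF LC-MS/MS.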

The next experiment deals with USP46 (UniProt P62068). In a few lines:
as §1

Another experiment has as its target T2, USP47 (UniProt Q96K76).
T2 sequence (whole entry): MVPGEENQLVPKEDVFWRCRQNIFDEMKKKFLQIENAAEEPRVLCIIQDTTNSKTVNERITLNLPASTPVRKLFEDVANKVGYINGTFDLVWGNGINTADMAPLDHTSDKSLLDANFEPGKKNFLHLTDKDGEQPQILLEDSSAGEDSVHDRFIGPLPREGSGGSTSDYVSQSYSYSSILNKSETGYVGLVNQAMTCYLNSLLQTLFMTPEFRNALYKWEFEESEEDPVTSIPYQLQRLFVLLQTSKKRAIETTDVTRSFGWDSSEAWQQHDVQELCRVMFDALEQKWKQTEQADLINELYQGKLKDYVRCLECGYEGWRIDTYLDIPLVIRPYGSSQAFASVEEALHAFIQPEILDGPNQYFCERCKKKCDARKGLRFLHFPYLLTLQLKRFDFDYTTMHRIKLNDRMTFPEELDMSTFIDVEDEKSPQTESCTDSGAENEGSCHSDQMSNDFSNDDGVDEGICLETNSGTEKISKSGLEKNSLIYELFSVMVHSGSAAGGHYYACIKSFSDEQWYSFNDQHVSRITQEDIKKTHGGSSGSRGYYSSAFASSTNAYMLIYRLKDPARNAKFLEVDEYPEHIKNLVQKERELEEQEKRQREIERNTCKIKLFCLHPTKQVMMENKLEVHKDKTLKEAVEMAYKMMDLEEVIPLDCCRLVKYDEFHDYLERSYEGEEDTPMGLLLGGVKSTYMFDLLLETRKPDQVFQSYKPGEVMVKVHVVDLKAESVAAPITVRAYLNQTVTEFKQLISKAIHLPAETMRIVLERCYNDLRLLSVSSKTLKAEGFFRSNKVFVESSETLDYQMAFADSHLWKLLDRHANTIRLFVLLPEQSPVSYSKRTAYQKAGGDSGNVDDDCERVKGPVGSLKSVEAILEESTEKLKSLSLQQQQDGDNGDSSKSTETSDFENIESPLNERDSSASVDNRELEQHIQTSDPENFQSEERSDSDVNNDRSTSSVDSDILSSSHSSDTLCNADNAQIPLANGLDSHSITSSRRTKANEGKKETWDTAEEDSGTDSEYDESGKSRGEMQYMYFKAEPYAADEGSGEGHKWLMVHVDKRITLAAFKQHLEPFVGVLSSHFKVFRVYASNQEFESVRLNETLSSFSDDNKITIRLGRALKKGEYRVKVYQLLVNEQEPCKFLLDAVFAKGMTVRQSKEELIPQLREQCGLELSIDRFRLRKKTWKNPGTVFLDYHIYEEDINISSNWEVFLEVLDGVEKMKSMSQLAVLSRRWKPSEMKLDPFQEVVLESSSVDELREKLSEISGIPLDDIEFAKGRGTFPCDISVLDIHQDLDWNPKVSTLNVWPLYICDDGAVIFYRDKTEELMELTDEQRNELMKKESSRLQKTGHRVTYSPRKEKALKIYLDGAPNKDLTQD
In a few lines:
as §1

The next experiment concerns the target T3, USP48 (UniProt Q86UV5).
T3 sequence (whole entry): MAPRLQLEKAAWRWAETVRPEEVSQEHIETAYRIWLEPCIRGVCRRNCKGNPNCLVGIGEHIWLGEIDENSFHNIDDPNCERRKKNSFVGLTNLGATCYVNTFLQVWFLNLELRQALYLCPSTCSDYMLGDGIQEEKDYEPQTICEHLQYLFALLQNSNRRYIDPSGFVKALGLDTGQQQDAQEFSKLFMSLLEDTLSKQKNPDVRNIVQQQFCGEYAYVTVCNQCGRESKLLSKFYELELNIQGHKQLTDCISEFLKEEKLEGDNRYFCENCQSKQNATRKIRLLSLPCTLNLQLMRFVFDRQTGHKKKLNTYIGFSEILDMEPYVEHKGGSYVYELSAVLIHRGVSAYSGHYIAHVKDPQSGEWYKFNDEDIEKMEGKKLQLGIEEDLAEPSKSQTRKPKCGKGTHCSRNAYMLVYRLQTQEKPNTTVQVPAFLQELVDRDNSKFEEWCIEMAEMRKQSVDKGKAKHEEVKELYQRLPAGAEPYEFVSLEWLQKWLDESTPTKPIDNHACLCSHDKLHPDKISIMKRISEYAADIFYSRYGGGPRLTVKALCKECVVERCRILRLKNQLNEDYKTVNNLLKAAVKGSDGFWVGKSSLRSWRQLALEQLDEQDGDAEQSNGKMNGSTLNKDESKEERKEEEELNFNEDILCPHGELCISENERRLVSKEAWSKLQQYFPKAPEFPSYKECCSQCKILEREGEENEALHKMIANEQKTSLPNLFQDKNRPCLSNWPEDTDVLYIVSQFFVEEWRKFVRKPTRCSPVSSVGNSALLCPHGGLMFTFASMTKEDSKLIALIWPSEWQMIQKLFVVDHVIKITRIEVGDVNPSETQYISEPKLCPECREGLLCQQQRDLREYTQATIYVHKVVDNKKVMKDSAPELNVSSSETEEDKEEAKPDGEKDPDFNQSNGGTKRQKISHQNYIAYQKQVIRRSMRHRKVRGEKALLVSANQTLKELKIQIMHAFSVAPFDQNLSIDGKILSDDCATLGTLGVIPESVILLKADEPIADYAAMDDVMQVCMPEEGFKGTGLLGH
In a few lines: as §1

The next experiment addresses T4, USP5 (UniProt P45974).
T4 sequence (whole entry): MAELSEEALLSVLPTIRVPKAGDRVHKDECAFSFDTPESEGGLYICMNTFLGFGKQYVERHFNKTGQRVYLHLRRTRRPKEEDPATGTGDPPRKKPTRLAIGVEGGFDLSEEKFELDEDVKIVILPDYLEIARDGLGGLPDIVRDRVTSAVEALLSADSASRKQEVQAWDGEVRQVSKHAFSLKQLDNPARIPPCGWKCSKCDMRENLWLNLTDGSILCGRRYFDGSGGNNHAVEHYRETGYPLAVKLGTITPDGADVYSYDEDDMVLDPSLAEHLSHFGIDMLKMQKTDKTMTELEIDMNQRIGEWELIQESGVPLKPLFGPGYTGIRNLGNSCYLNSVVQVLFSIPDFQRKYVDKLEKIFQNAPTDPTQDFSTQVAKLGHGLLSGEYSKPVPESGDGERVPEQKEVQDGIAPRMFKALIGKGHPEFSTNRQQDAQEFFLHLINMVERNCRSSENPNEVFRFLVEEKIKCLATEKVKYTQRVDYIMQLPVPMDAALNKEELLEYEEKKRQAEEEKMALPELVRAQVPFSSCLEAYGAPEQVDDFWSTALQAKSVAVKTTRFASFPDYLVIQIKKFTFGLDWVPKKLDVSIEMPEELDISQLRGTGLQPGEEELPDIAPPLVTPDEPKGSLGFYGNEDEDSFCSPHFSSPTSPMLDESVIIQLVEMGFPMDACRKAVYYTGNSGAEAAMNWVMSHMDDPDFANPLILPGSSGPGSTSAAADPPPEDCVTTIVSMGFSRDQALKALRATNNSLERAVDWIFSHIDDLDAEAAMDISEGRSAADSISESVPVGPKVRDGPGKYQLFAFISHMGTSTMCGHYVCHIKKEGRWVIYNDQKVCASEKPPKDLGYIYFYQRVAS
In a few lines:
as §1

The target of another experiment is USP54 (UniProt Q70EL1). In a few lines:
as §1

The next experiment addresses USP7 (UniProt Q93009). In outline:
as §1

For the next experiment, the target named is T5, USP8 (UniProt P40818).
T5 sequence (whole entry): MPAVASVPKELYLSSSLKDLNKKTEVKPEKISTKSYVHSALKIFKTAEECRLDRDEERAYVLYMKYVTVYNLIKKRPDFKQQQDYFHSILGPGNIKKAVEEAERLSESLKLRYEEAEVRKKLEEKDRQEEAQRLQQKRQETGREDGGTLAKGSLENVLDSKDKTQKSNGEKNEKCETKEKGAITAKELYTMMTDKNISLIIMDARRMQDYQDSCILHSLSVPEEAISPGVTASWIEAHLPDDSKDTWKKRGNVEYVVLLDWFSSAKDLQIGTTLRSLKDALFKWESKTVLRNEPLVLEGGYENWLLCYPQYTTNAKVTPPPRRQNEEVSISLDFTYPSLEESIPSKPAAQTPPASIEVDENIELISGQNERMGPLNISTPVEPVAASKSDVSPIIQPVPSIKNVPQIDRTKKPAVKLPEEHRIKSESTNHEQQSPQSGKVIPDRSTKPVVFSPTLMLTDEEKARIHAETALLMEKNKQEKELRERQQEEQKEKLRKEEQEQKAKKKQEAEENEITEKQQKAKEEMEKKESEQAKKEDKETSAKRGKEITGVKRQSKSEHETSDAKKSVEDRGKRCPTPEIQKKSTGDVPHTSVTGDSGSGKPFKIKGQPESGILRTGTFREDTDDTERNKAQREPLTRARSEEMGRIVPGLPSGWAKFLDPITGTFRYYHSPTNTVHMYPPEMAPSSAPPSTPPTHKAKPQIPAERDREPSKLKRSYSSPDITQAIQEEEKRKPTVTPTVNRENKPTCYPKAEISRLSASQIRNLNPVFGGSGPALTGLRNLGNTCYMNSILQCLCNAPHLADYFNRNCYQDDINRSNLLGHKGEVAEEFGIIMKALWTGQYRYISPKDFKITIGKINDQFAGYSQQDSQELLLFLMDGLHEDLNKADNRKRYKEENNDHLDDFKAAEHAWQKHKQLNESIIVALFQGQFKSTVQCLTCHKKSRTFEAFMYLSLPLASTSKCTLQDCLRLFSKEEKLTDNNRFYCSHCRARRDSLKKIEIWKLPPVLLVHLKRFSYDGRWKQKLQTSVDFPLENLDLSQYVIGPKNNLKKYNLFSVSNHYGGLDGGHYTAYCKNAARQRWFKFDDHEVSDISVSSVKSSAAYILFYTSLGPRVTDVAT
In a few lines: as §1

A further experiment addresses USP9X (UniProt Q93008). In a few lines:
as §1

A further experiment has as its target UniProt O00487. In outline:
as §1

Chain of USP9X (Q93008 whole entry): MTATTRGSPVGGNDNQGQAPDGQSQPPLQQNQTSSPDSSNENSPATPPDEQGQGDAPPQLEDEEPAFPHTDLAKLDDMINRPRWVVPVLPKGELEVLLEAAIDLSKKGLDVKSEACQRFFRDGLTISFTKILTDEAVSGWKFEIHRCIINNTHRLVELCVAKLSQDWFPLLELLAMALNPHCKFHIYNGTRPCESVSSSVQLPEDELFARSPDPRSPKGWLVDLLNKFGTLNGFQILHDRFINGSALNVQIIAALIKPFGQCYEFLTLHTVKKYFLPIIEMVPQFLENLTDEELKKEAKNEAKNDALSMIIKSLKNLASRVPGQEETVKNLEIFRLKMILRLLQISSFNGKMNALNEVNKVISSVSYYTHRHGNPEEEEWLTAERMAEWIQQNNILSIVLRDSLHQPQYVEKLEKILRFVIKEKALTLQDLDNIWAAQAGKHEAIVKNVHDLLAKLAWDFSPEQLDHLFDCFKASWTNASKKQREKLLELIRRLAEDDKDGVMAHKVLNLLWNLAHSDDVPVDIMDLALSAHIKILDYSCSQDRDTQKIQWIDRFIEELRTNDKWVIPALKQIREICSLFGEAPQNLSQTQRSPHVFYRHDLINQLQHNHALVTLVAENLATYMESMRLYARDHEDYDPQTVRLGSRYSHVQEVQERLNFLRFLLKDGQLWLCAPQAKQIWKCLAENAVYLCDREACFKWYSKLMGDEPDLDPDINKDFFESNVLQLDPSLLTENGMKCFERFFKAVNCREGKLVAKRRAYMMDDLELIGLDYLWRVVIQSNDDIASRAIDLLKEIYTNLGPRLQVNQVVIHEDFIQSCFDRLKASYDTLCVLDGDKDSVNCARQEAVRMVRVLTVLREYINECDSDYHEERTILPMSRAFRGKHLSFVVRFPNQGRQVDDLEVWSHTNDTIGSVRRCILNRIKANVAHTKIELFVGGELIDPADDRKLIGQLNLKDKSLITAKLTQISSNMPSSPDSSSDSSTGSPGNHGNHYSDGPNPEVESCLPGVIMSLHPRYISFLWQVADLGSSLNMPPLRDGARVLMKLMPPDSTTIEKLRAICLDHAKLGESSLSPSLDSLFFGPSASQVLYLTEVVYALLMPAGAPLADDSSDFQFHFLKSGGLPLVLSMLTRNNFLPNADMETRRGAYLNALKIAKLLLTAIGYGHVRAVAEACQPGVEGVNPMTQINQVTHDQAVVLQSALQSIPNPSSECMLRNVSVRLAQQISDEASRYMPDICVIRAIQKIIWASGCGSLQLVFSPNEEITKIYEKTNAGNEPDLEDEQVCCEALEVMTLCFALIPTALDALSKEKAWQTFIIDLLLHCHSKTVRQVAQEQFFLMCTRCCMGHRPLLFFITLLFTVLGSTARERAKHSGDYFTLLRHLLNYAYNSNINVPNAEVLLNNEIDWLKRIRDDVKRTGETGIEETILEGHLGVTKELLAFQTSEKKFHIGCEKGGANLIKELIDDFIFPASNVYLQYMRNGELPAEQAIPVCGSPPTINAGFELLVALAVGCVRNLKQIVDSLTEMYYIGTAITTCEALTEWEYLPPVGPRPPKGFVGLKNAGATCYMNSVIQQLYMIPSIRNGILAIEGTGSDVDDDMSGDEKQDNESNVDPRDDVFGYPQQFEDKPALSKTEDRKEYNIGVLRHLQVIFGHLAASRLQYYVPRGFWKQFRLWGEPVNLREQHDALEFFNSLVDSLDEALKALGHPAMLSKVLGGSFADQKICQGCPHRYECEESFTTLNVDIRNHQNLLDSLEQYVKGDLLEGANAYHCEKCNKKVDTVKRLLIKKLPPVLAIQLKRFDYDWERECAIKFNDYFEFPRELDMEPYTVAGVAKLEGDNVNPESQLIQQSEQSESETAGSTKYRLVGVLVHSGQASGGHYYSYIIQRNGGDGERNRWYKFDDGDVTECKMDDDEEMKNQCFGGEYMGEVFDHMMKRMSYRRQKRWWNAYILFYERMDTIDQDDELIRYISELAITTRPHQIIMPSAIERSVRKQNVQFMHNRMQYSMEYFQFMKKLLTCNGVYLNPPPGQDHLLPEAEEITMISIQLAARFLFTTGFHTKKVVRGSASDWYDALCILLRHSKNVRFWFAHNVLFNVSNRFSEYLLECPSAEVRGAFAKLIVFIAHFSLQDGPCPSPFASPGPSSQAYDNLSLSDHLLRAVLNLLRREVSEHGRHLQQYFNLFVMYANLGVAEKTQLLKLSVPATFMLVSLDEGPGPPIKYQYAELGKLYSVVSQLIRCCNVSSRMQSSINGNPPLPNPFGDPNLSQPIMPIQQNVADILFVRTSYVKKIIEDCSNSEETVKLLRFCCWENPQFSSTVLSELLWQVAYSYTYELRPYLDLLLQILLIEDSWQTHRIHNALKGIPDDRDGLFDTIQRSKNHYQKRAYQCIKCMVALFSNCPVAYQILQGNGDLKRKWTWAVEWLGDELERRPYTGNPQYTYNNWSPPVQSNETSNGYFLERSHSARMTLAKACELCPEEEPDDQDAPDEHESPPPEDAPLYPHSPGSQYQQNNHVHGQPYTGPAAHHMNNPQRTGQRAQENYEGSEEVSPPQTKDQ
Chain of USP46 (P62068 whole entry): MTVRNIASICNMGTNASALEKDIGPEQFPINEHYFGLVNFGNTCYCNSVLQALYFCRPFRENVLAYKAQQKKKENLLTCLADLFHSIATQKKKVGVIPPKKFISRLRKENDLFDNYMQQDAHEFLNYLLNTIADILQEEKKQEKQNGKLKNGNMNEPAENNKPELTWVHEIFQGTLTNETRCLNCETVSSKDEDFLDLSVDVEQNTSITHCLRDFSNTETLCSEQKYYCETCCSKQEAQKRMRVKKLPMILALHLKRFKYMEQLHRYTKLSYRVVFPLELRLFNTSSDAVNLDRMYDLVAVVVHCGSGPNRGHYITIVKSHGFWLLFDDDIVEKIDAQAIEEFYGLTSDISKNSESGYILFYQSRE
Chain of UniProt O00487 (O00487 whole entry): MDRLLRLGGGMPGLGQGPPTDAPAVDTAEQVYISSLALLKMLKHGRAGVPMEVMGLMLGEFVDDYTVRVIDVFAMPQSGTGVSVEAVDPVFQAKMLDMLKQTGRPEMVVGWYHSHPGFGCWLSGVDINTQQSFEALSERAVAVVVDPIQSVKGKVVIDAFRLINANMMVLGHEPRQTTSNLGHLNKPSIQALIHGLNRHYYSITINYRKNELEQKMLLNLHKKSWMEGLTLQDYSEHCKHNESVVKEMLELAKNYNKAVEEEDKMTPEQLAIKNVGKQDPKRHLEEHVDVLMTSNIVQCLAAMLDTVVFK
Chain of USP54 (Q70EL1 whole entry): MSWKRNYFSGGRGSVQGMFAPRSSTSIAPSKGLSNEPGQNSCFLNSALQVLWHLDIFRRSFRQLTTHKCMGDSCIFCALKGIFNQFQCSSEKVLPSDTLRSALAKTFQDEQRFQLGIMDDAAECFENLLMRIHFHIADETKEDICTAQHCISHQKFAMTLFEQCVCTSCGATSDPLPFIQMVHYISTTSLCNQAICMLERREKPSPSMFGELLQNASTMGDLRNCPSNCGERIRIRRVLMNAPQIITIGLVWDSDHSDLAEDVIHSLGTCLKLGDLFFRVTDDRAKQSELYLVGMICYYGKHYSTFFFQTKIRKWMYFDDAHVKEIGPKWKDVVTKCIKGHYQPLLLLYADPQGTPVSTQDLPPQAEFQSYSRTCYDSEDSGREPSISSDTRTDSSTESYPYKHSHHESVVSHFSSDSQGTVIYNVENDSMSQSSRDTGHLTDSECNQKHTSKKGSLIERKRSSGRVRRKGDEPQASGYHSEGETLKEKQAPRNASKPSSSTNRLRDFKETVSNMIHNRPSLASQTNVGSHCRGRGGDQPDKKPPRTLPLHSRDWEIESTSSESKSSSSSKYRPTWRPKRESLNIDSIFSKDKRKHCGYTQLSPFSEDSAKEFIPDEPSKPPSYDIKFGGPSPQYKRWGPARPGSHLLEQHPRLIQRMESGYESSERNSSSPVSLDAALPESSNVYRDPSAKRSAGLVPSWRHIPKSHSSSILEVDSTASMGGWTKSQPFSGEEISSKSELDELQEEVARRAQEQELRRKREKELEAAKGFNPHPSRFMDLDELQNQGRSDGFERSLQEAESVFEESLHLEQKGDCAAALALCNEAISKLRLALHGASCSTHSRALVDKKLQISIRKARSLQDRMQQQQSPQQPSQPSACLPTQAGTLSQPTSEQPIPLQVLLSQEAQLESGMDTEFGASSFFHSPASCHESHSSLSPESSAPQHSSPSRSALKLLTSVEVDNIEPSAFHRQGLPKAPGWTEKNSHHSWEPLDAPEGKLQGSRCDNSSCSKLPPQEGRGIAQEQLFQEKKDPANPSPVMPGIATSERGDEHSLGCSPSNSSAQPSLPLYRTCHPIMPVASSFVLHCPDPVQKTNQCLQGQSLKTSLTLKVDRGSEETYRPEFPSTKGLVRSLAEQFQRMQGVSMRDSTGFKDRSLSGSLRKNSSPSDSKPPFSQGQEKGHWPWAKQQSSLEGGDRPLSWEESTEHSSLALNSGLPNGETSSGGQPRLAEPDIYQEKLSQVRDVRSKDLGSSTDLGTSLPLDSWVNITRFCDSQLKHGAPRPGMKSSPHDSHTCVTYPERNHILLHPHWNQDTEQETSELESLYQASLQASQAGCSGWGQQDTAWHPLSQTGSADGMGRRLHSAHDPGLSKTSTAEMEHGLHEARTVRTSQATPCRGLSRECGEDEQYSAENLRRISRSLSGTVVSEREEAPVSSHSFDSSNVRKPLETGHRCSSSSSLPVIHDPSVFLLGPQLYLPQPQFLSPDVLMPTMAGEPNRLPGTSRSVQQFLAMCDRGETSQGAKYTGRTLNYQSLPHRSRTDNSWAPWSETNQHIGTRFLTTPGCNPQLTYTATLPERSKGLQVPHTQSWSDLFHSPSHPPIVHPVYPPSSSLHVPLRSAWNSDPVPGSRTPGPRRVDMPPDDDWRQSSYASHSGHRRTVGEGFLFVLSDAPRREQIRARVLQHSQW

Regarding `O=C(CCl)N1CCC(=C(F)CO)C1`, the “log2 ratio of Biotin-Ahx-Ub-VS probe labelling” value (“log2 ratio” below) with USP42 was 0.374; with USP46 it was 0.0599; with USP47, 0.0525; in the experiment with USP48, 0.0406; in the experiment with USP5, 0.108; in the experiment with USP54, 0.0848. Moreover, the “log2 ratio” value with USP7 was 0.0769; in the experiment with USP8, 0.0438; with USP9X, 0.0939; with UniProt O00487, 0.129.
With `NC(=O)C1CCCCN1C(=O)CCl` (stereo not given), the “log2 ratio” value with USP42 is -0.0547; with USP46 it was 0.025; with USP47 it was -0.299; with USP48, -1.03 (active); with USP5 it was 0.371; with USP54, 0.325. Further, the “log2 ratio” value was -0.76 with USP7, -0.26 with USP8, -0.213 with USP9X and -0.0664 in the experiment with UniProt O00487.
